From PubChem BioAssay AID686978 (National Center for Advancing Translational Sciences (NCATS), 2013)
The whole screen tested about 420,000 compounds, of which about 64,000 (15%) were called active. Roughly 27% stayed inconclusive and do not appear here. Calls follow the shape of the dose curve; as a rule, active = well fitted inhibition curve with a large enough effect; inconclusive = small, poorly fitted or top-dose-only effect; inactive = flat fitted curve, though single readings scatter. A selection follows. Where a call stands in place of a potency, no number is given.

Assay: qHTS for Inhibitors of human tyrosyl-DNA phosphodiesterase 1 (TDP1): qHTS in cells in absence of CPT; also: nearly all actives have a fitted effect of over 55% in size
Conditions: DT40 Tdp1-/- hTDP1 cells, no CPT, ATP luminescence, 48 h; activity change, negative = growth inhibition: at 46.2 µM (top of the series)
Outline: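 Luminescent ATP content (CellTiter-Glo) served as the growth readout. Knockout chicken DT40 cells expressing human TDP1 were exposed to compounds without camptothecin for a minimum 48 hr at 37 °C.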
Potency is read from the fitted curve at half-maximal effect.

Row | Structure (SMILES) | Potency
1 | COc1ccc(-c2[nH]nc(-c3ccccc3)c2-c2nc3ccccc3[nH]2)cc1 | inactive
2 | COc1cccc(-n2c(=O)c3c(C)c(C(=O)N(C)C)sc3n(Cc3cccc(C)c3)c2=O)c1 | inactive
3 | O=C1CCc2cc(S(=O)(=O)N3CCC(C(=O)NCc4ccccc4Cl)CC3)ccc2N1 | inactive
4 | CCCc1nnc(NC(=O)c2cccs2)s1 | inactive
5 | Cc1nnc(NC(=O)CSc2nc(C3CCCCC3)nc3ccccc23)s1 | inactive
6 | COc1ccc(OC)c(C2C3=C(N=c4s/c(=C\c5cccc(O)c5)c(=O)n42)c2ccccc2CC3)c1 (centres undefined) | 25.9 µM (active)
7 | COc1ccccc1/C=C/c1nc(C#N)c(NC(C)c2ccccc2)o1 (centres undefined) | 16.4 µM (active)
8 | Cc1csc(=O)n1CCC(=O)OCC(=O)Nc1ccc(N2CCOCC2)cc1 | inactive
9 | COc1ccc(CCn2c(=N)c(C(=O)NCC3CCCO3)cc3c(=O)n4cccc(C)c4nc32)cc1OC (centres undefined) | 0.517 µM (active)
10 | O=C(C[C@H]1CC[C@H]2[C@@H](COC[C@H](O)CN2C(=O)c2ccccn2)O1)N1CCN(c2ccccc2)CC1 | inactive
11 | Clc1ccc(N/N=C/c2cccs2)nn1 | inactive
12 | Cc1[nH]n(-c2ccc(Cl)cc2)c(=O)c1/C=N/n1c(C)nc2ccccc2c1=O | 18.4 µM (active)
13 | Cc1cccc(OCC(=O)NCCCNC(=O)c2ccccn2)c1 | inactive
14 | CSc1ccc(CN(C)CC(=O)NCc2ccc(F)cc2)cc1 | inactive
15 | CN(C)c1ccc(/C=N/NC(=O)C(O)c2ccc(Br)cc2)cc1 (centres undefined) | inactive
16 | CCN(C(=O)CSc1nnc(-c2ccc(OC(F)F)cc2)n1N)C1CCS(=O)(=O)C1 (centres undefined) | inactive
17 | Cc1ccc(NS(=O)(=O)c2ccc(C(C)(C)C)cc2)cn1 | inactive
18 | CCC(CC)C(=O)Nc1cc(C(=O)OC)cc(C(=O)OC)c1 | inactive
19 | C/C(=N/OC(=O)c1ccc(Br)cc1)c1ccc(C)cc1 | inactive
20 | Cc1nc(-c2ccccc2)sc1C(=O)/C=C/c1ccccc1 | 18.4 µM (active)
21 | CCC(C)N(C(=O)COC(=O)c1nc(Cl)ccc1Cl)C1CCS(=O)(=O)C1 (centres undefined) | inactive
22 | CN1CCC(=O)N([C@H](CO)Cc2ccccc2)CC1 | inactive
23 | OC(COc1ccc(Br)cc1)CN1CCCC1 (centres undefined) | inactive
24 | CCOc1cccc(C(=O)Nc2nnc(-c3cccs3)s2)c1 | inactive
25 | CCOc1ccc(C(O)Cn2c(=N)n(CCN3CCCCC3)c3ccccc32)cc1 (centres undefined) | 23.1 µM (active)
26 | CCOc1ccc(C(CC(=O)O)NC(=O)Cc2ccccc2)cc1OC (centres undefined) | inactive
27 | Cc1ccc(S(=O)(=O)N2CCN(S(=O)(=O)N3CCOCC3)CC2)cc1 | inactive

Row | Structure (SMILES) | Potency
28 | Cc1nn(-c2ccccc2)nc1C(=O)OCC(=O)N1CCCCC1C (centres undefined) | inactive
29 | COc1cccc(N2C(=O)C3CCCN3C2c2ccc(F)cc2)c1 (centres undefined) | inactive
30 | O=C(NNC(=O)C1C2CCC(C2)C1C(=O)O)c1ccc(Cl)cc1 (centres undefined) | inactive
31 | COc1ccc(S(=O)(=O)N2CCC(C(=O)NCCC(=O)NCc3cccc(OC)c3)CC2)cc1 | inactive
32 | COc1ccc(Oc2coc3cc(OC(=O)c4cncc(Br)c4)ccc3c2=O)cc1 | inactive
33 | CC(=O)C1=C(C)NC(=O)NC1c1ccc2c(c1)OCO2 (centres undefined) | inactive
34 | CCCN(CC(=O)Nc1ccc(OC)c(OC)c1)CC(=O)Nc1ccc(F)c(F)c1F | inactive
35 | O=C(NCCCc1ccccc1)c1cc(COc2c(F)cccc2F)on1 | inactive
36 | CC(=O)c1ccc(S(=O)(=O)Nc2ccc(C(=O)NCC(c3ccccc3)N(C)C)cc2)cc1 (centres undefined) | inactive
37 | S=c1[nH]nc(/C=C/c2ccccc2)o1 | inactive
38 | Cc1noc(C)c1-c1nc(Nc2ccccc2)c2ccccc2n1 | inactive
39 | CC(NC(=O)COC(=O)c1ccc2c(c1)OCO2)c1ccccc1 (centres undefined) | inactive
40 | CCCCOc1ccc(Cl)cc1CSc1nncn1N | inactive
41 | Cc1ccc(C(=O)c2c(NC(=O)c3ccccc3)sc(C)c2C)cc1 | 23.1 µM (active)
42 | COc1ccc(CCNC(=O)c2ccc(CS(=O)(=O)c3ccc(Br)cc3)o2)cc1OC | 14.6 µM (active)
43 | CCOC(=O)Cc1csc(NC(=O)CSc2ccc(Br)cc2)n1 | 16.4 µM (active)
44 | Cn1c(=O)c2c(nc(SCCNS(=O)(=O)c3ccccc3)n2C)n(C)c1=O | inactive
45 | O=C1NCC(c2ccccc2)(c2ccccc2)C(=O)N1 | inactive
46 | COc1cccc(C(CC(=O)NCCN2CCOCC2)NS(=O)(=O)c2ccc(C)cc2)c1OC (centres undefined) | inactive
47 | Cc1ccccc1OCCC(=O)Nc1c(C)n(C)n(-c2ccccc2)c1=O | inactive
48 | CCc1cccc(NC(=O)CCCN2C(=O)C(c3ccccc3)Oc3cccnc32)c1 (centres undefined) | inactive
49 | O=C(NC1CCC(O)CC1)c1ccccc1OCc1ccc(F)cc1 (centres undefined) | inactive
50 | O=C(NCc1ccccc1Cl)C(=O)NCC1CCCN1S(=O)(=O)c1cccs1 (centres undefined) | inactive
51 | COc1cccc(/C=C2\SC(=N)N(c3ccc(F)cc3)C2=O)c1 | inactive
52 | Cc1ccc(CSCC(=O)N(C)CC(=O)Nc2cccc(F)c2)cc1 | inactive
53 | COc1cc(NC(=O)c2cc(-c3ccc(F)cc3OC(C)C)n[nH]2)cc(OC)c1OC | 11.6 µM (active)
54 | CCN(CC)C(=O)C1=C(C)N(Cc2ccc(F)cc2)C(=O)C(CC(=O)NC2CCCC2)C1 (centres undefined) | inactive
